# Rows were chosen to be rich in hits. Some 16% of all compounds tested hit in one or more screens of this group.
# miR-21 act: qHTS Assay for Modulators of miRNAs and/orActivators of miR-21. Potency, µM (top dose mostly 38.3 µM), without a hit: at the highest dose activity change, positive = activation, actives largely listed as activators. HeLa miR-21 FLuc reporter, luciferase, 48 h. 340,000 tested, under 10 active. AID 2288, 2010;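 further: % of control where 0% means no effect; miR-21 action dims this reporter so a rising signal means less miR-21 action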
#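 HeLa cells endogenously expressing miR-21, stably carrying CMV-driven firefly luciferase with a downstream miR-21 binding site, 2000 cells/well. Titrations up to approximately 40 uM, 48 hours; luciferase luminescence read.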
# TDP1 cell CPT: qHTS for Inhibitors of human tyrosyl-DNA phosphodiesterase 1 (TDP1): qHTS in cells in presence of CPT | Potency, µM (highest dose often 46.2 µM), for the others: at the highest dose activity change, negative = growth inhibition, usual class: inhibitors | chicken DT40 Tdp1-/-;hTDP1 cells + 20 nM CPT, ATP luminescence, 48 h | 420,000 tested, 12% active; further: potency means the concentration at half of the fitted maximal effect; on the % scale 0 is the no-effect control and ±100 the full control effect; nearly all actives have a fitted effect of over 55% in size
#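 Chicken DT40 Tdp1-/- cells complemented with human TDP1, 400 cells/well, exposed to compounds plus 20 nM camptothecin for at least 48 h at 37 C; viability read as ATP content by CellTiter-Glo luminescence.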
# uPA generation: qHTS for Inhibitors of Cell Surface uPA Generation; Potency, µM (highest dose often 38.3 µM), for the others: top-dose activity change, negative = inhibition, hits mostly inhibitors; cell surface uPA generation assay, qHTS; AID 540303, 2011; 330,000 tested, 0.31% active; active means well fitted inhibition curve with a large enough effect; inconclusive means small, poorly fitted or top-dose-only effect; inactive means no such curve, though single readings can be large or run the other way; tested in mouse RAW 264.7 cells; further: potency means the concentration at half of the fitted maximal effect; on the % scale 0 is the no-effect control and ±100 the full control effect; nearly all actives have a fitted effect of over 55% in size
# DT40 TDP1 no CPT: qHTS for Inhibitors of human tyrosyl-DNA phosphodiesterase 1 (TDP1): qHTS in cells in absence of CPT | DT40 Tdp1-/- hTDP1 cells, no CPT, ATP luminescence, 48 h | Potency, µM (titrated, usually from 46.2 µM), inactives show at the top dose activity change, negative = growth inhibition, actives largely listed as inhibitors | 420,000 tested, 15% active | AID 686978, 2013; further: potency means the concentration at half of the fitted maximal effect; on the % scale 0 is the no-effect control and ±100 the full control effect; nearly all actives have a fitted effect of over 55% in size
#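 Camptothecin absent (DMSO only). Human TDP1-complemented DT40 knockout cells, 400 cells/well, 37 °C for minimum 48 hr; ATP measured via CellTiter-Glo, 30 min dark incubation, luminescence.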
# TDP1 block: qHTS Assay for Inhibitors of Tyrosyl-DNA Phosphodiesterase (TDP1); recombinant TDP1, AlphaScreen DNA substrate cleavage; Potency, µM (highest dose often 130 µM), for the others: at the top dose activity change, negative = inhibition, hits mostly inhibitors; 350,000 tested, 0.28% active; AID 485290, 2010; further: potency means the concentration at half of the fitted maximal effect; on the % scale 0 is the no-effect control and ±100 the full control effect; nearly all actives have a fitted effect of over 40% in size
# Target sequence (Q9NUW8 whole entry, looked up): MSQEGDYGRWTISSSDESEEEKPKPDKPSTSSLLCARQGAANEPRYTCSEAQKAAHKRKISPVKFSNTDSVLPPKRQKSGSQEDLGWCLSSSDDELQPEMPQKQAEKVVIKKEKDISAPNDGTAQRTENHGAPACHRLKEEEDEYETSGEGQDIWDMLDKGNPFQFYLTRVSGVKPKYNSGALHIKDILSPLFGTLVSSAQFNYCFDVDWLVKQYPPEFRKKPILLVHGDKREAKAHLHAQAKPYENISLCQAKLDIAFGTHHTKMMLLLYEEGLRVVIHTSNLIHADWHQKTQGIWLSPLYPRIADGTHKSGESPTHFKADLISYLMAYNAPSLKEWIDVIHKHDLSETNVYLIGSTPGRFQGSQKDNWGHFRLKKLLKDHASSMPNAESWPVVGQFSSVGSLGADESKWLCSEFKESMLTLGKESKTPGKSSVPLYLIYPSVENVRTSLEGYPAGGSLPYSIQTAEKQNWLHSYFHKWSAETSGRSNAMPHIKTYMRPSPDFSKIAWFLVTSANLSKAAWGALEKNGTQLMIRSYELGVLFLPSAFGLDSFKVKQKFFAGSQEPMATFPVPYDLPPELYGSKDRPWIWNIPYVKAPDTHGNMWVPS
#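 Signal: AlphaScreen proximity between streptavidin donor and anti-FITC acceptor beads on intact substrate. Reaction: Tdp1 1 nM, substrate 15 nM final, 5 min RT after 15 min compound preincubation.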
# * = called active by the depositor; ? = inconclusive; . = not tested or not shown; [ ] = dose if it differs, or a comment. Unless noted, the call rests on the fitted dose curve; in most records, active means well fitted curve in the direction sought with a large enough effect; inconclusive means small, poorly fitted or top-dose-only effect, or another doubt; inactive means no such curve, though single readings can be large; an effect the other way counts as inactive or inconclusive.
SMILES,miR-21 act,TDP1 cell CPT,uPA generation,DT40 TDP1 no CPT,TDP1 block
CCOc1ccc2nc(C)cc(Nc3ccc(N4CCOCC4)cc3)c2c1,-26%,.,.,.,5%
Cc1cccc(-n2c(C)cc(C(=S)N3CCOCC3)c2C)c1C,-4%,15µM*,4%,18µM*,3%
Oc1ccc(F)c2cccnc12,0%,13µM*,2%,15µM*,5%
CCCOc1ccc(/C=C/C(=O)Nc2ccc([N+](=O)[O-])cc2C)cc1OC,-4%,?,3%,?,-1%
CCCSc1nnc(NC(=O)CSc2nc3[nH]c(=O)cc(O)c3s2)s1,.,2%,?,23%,?
Cc1ccccc1NC(=O)N1CCCN(c2ccc(C#N)cn2)CC1,-3%,0%,0%,4%,.
CCCCn1c(N)c(N(C)C(=O)CCCn2c(=O)oc3ccccc32)c(=O)[nH]c1=O,.,-10%,.,-11%,.
Cc1ccc(-c2ccccc2[C@@H]2C[C@H]3CN(C)C(=O)[C@]34CCCN24)o1,1%,13%,0%,0%,-6%
Cc1ccc(-c2nc(SCC(=O)c3c(N)n(C)c(=O)n(C)c3=O)n[nH]2)cc1,-1%,5%,-8%,5%,4%
COc1ccc(OC)c(C2SCCN2S(=O)(=O)c2cccc(C(F)(F)F)c2)c1 (stereo not drawn),4%,16µM*,7%,?,2%
Cc1cccc(CNC(=O)C2CCC(=O)N(CCc3cccc(F)c3)C2)n1 (stereo not drawn),-1%,-1%,1%,14%,.
COc1ccc(Cc2[nH]n3c(=O)cc(C(C)C)nc3c2-c2ccccc2)cc1,?,18µM*,-18%,7.3µM*,2%
CCc1c(C)sc(NC(=O)C2CC(c3c(F)cccc3Cl)=NO2)c1C#N (stereo not drawn),-22%,16µM*,18%,?,3%
CC(C)(c1ccccc1)c1ccc(OCCCN2CCNCC2)cc1,-6%,5.8µM*,1%,7.3µM*,1%
CCCC1C(=O)Nc2ccccc2N1C(=O)c1ccc(C(C)(C)C)cc1 (stereo not drawn),24%,?,-6%,21µM*,.
Cc1ccc(-n2nc(C(=O)N/N=C/c3cccc(C(F)(F)F)c3)c3ccccc3c2=O)cc1C,-1%,-22%,-3%,?,6%
CCn1c(=O)cc(OCC(=O)N(C)c2cc(Cl)ccc2C)c2ccccc21,?,21µM*,.,23µM*,-3%
CCN(C(=O)COC(=O)CNC(=O)C12CC3CC(CC(C3)C1)C2)C1CCS(=O)(=O)C1 (stereo not drawn),-8%,-6%,2%,-22%,-3%
Cc1cc(C)cc(C(=O)OCC(=O)NC2CCCC2)c1,-2%,0%,-1%,0%,.
Cc1cc(C)c2nc(N(CCN(C)C)C(=O)c3ccc4ccccc4c3)sc2c1,-7%,16µM*,-5%,13µM*,15%
Cc1ccc(N2C(=O)c3ccccc3C2=O)c(C)c1,.,.,.,.,3%
c1csc(CNc2nc(-c3cccs3)nc3ccccc23)c1,-15%,0%,-3%,-10%,1%
CCC(CO)Oc1cc(NCc2ccc(C)cc2)c2ncn(C(C)C)c2c1 (stereo not drawn),.,?,-1%,?,10%
CCOc1ccc2nc(NCCCNC(=O)c3cc(OC)c(OC)c(OC)c3)c(C#N)cc2c1,-5%,13µM*,-2%,16µM*,.
CC(C)(C)c1ccc(C(=O)N2CCC2(C)C(=O)NCc2ccc3c(c2)OCO3)cc1 (stereo not drawn),.,12µM*,.,9.2µM*,.
SMILES,miR-21 act,TDP1 cell CPT,uPA generation,DT40 TDP1 no CPT,TDP1 block
COc1cc2c(oc(=O)c3cc(C)cc(OC)c32)c2c(C3OC(C)C(O)C(C)(O)C3O)ccc(O)c12 (stereo not drawn),.,1.5µM*,-11%,1.5µM*,.
CCN1C(=O)[C@H]2[C@@H](c3ccc(-c4ccc(C(C)=O)cc4)cc3)N3CCCC[C@@]3(C(=O)OC)[C@H]2C1=O,.,?,4%,12µM*,2%
S=C(Nc1ccc(Cl)cc1Cl)N1CCN(c2ccccn2)CC1,1%,-13%,13%,11%,1%
COc1ccc2c(c1)C1(Nc3ccccc3-c3nc4ccccc4n31)C(=O)N2 (stereo not drawn),-1%,-27%,-1%,-13%,7%
NC(=O)COC(=O)c1ccc(C(=O)C(=O)c2ccccc2)cc1,4%,-2%,5%,-18%,-6%
Cc1ccc(S(=O)(=O)NCCC(=O)N2CCC(Cc3ccccc3)CC2)cc1,.,15µM*,2%,21µM*,.
O=[N+]([O-])c1ccc2c(c1)-c1ccccc1C2=NO,.,18µM*,4%,16µM*,.
COc1ccc(O)c(CN2CCCC(N3CCN(c4ccc(F)cc4)CC3)C2)c1 (stereo not drawn),14%,?,-3%,?,.
COc1ccc(CC(NC(C)=O)C(=O)NC2CCN(c3c4c(nc5ncnn35)CCC4)CC2)cc1OC (stereo not drawn),-1%,0%,-1%,0%,.
Cc1nc2c(-c3ccccc3)c(C)[nH]n2c(=O)c1Cc1ccccc1,24%,?,-5%,?,10%
CCC(C)C(=O)Nn1c(C2CC2)nc2cc(OC)c(OC)cc2c1=O (stereo not drawn),3%,-14%,-8%,-3%,1%
O=S(=O)(NCCS(=O)(=O)N1CCN(c2ccccc2F)CC1)c1ccc(Cl)cc1,7%,?,.,?,4%
Cc1cc(C(=O)CN2C(=O)NC(C)(c3cc(F)ccc3F)C2=O)c(C)n1C1CC1 (stereo not drawn),.,?,-3%,16µM*,5%
COC(=O)Cc1csc(Nc2ccccc2Cl)n1,-59%,2%,1%,-16%,-1%
COc1ccccc1Nc1sc(C(=O)c2ccc(F)cc2)c(N)c1S(=O)(=O)c1ccc(C)cc1,13%,.,.,.,1%
O=C(N/N=C/c1cc([N+](=O)[O-])cc([N+](=O)[O-])c1O)C(O)(c1ccccc1)c1ccccc1,.,36%,0%,4%,-3%
Cc1cccc(C)c1Nc1c(-c2cccs2)nc2ncccn12,5%,21µM*,.,?,-4%[12.3 µM]
COc1ccc(CNC(=O)COC(=O)c2ccc(C(=O)c3ccccc3)cc2)cc1,.,-18%,0%,-10%,0%
Cc1cc(C)cc(C(=O)Nc2ccc(N3CCN(C(=O)c4ccco4)CC3)cc2)c1,1%,?,-7%,16µM*,4%
O=C(Oc1cccc(/C=N/Nc2nc(Nc3ccccc3)nc(N3CCOCC3)n2)c1)c1ccco1,-16%,21µM*,-6%,23µM*,5%
COc1ccc(/C=C/C(=O)NC2CCCCCCC2)cc1S(=O)(=O)N1CCOCC1,-16%,21µM*,-11%,21µM*,0%
COc1cc2oc(=O)c(CC(=O)N3CCCCC3)c(C)c2cc1OC,-1%,-18%,.,9%,0%

# Bioassay records (PubChem BioAssay)
